Results published in PubChem BioAssay (Tox21).
Results filed as inconclusive are left out. The source made the active and inactive calls. Unless noted, calls come from the whole dose curve; as a rule, active = well fitted curve in the direction sought with a large enough effect in the repeat runs; inconclusive = weak or mixed curves; inactive = no such curve, though single readings can be large; an effect the other way counts as inactive or inconclusive.

Columns and labels:
[1] = qHTS assay to identify aromatase inhibitors - cell viability counter screen (AID 743084);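 note: cells stimulated with testosterone during compound exposure; nearly all actives have a fitted effect of over 55% in size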
[2] = molecular target: Aryl hydrocarbon receptor (Homo sapiens) (UniProt P35869); assay: qHTS assay to identify small molecule that activate the aryl hydrocarbon receptor (AhR) signaling pathway (AID 743085); note: nearly all actives have a fitted effect of over 15% in size; note: potency is the fitted concentration of half-maximal effect;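 for activation: HG2L7.5c1 human HepG2 liver cells with stably integrated DRE-driven firefly reporter; series mostly up to about 70 µM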
Method in brief: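 AhR agonist activity is inferred from enhanced light output of a DRE-controlled firefly luciferase reporter in HepG2 cells, measured with ONE-Glo following 24 h treatment at 37C.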

[3] = qHTS assay to identify small molecule that activate the aryl hydrocarbon receptor (AhR) signaling pathway - cell viability counter screen (AID 743086); note: nearly all actives have a fitted effect of over 45% in size; note: potency is the fitted concentration of half-maximal effect;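 for viability change, negative = cytotoxic: HepG2 liver cells carrying the AhR DRE luciferase reporter; series mostly up to about 70 µM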
Method in brief: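 HepG2-AhR-luc (HG2L7.5c1) cells, 4000/well, treated 24 h at 37 C with compound; viability measured as CellTiter-Fluor fluorescence after 30 min in the same wells as the luciferase read.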

[4] = molecular target: Peroxisome proliferator-activated receptor gamma (Homo sapiens) (UniProt P37231); assay: qHTS assay to identify small molecule antagonists of the peroxisome proliferator-activated receptor gamma (PPARg) signaling pathway (AID 743191; calls by dose curve; note: series mostly up to about 63 µM; nearly all actives have a fitted effect of over 30% in size)
Method in brief: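 GeneBLAzer PPARg UAS-bla HEK293H cells, 5 h post-plating, exposed to compounds 17 h at 37C. LiveBLAzer B/G FRET substrate added for 1 h at room temperature; beta-lactamase reporter read by fluorescence intensity.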

[5] = qHTS assay to identify small molecule antagonists of the peroxisome proliferator-activated receptor gamma (PPARg) signaling pathway - cell viability counter screen (AID 743194); settings: Potency: co-treated with 50 nM rosiglitazone; note: nearly all actives have a fitted effect of over 55% in size
Method in brief: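 Cytotoxicity counter screen in PPARg-bla HEK293H cells, same wells as reporter assay. Compounds plus 50 nM rosiglitazone (final) for 17 h at 37 C, then viability read by CellTiter-Glo luminescence.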

[6] = qHTS assay for small molecule agonists of the antioxidant response element (ARE) signaling pathway - cell viability counter screen (AID 743203; calls by dose curve; note: nearly all actives have a fitted effect of over 55% in size)
Method in brief: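 Luminescence read-out (CellTiter-Glo, 30 min at room temperature) measured cell viability in the same wells as the ARE beta-lactamase reporter. HepG2 ARE-bla cells were treated with compounds for 16 hrs at 37C/5% CO2.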

[7] = qHTS assay for small molecule activators of the heat shock response signaling pathway - cell viability counter screen (AID 743209); note: nearly all actives have a fitted effect of over 50% in size
Method in brief: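 HSE-bla HeLa; 1500 cells/well; overnight 37 C, 5% CO2; compound 5 h 37 C; LiveBLAzer B/G substrate 2.5 h RT; CellTiter-Glo 30 min RT; luminescence.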

[8] = qHTS assay for small molecule activators of the heat shock response signaling pathway (AID 743210; active = well fitted activation curve with a large enough effect in the signal ratio in the repeat runs, with a control signal flat, not every such curve was filed as active; the % refers to the signal ratio;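 note: HeLa cells with beta-lactamase reporter driven by heat shock elements; series mostly up to about 63 µM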)
Method in brief: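 Beta-lactamase reporter read-out: FRET substrate fluorescence after 2.5 h at RT, following 5 h compound treatment at 37 C of HeLa cells carrying HSE-driven bla reporter; quantitative HTS format.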

[9] = qHTS assay to identify small molecule agonists of the peroxisome proliferator-activated receptor delta (PPARd) signaling pathway - cell viability counter screen (AID 743211); note: nearly all actives have a fitted effect of over 55% in size
Method in brief: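 qHTS cell viability: PPARd-bla HEK293H; 17 h cpd, 37C; CellTiter-Glo, luminescence at 30 min RT.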

[10] = molecular target: Peroxisome proliferator-activated receptor delta (Homo sapiens) (UniProt Q03181); assay: qHTS assay to identify small molecule agonists of the peroxisome proliferator-activated receptor delta (PPARd) signaling pathway (AID 743212; calls by dose curve)
Method in brief: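 Read-out: beta-lactamase FRET fluorescence after 2 h room-temperature incubation with LiveBLAzer B/G substrate. Cells were HEK293H carrying a UAS-bla reporter for PPARd, treated at 37 C with DMSO-dissolved compounds.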

[11] = qHTS assay to identify small molecule antagonists of the peroxisome proliferator-activated receptor delta (PPARd) signaling pathway - cell viability counter screen (AID 743213); note: nearly all actives have a fitted effect of over 50% in size
Method in brief: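 In this counter screen, HEK293H cells carrying a UAS-beta-lactamase reporter are co-treated with test compounds and 300 nM L165041 (final) for 17 h at 37 C; cell viability is quantified by CellTiter-Glo luminescence.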

[12] = molecular target: Peroxisome proliferator-activated receptor delta (Homo sapiens) (UniProt Q03181); assay: qHTS assay to identify small molecule antagonists of the peroxisome proliferator-activated receptor delta (PPARd) signaling pathway (AID 743215; active = well fitted inhibition curve with a large enough effect in the signal ratio in the repeat runs, not every such curve was filed as active; the % refers to the signal ratio;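 note: cells stimulated with agonist L165041 at 300 nM final during compound exposure; series mostly up to about 62 µM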)
Method in brief: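 HEK293H GeneBLAzer PPARd UAS-bla reporter cells; cpd + L165041 300 nM final, 17 h 37 C; LiveBLAzer B/G FRET substrate 2 h RT; fluorescence intensity read-out. Antagonist mode.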

[13] = qHTS assay to identify small molecule agonists of the farnesoid-X-receptor (FXR) signaling pathway - cell viability counter screen (AID 743218); note: nearly all actives have a fitted effect of over 45% in size
Method in brief: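 Luminescence from CellTiter-Glo, read after 30 min at RT, reports viability of GeneBLAzer FXR-UAS-bla HEK 293T cells treated 16 h with compounds in the wells used for the beta-lactamase reporter.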

[14] = qHTS assay to identify small molecule antagonists of the farnesoid-X-receptor (FXR) signaling pathway - cell viability counter screen (AID 743221; active = well fitted cell-killing curve with a large enough effect in the repeat runs, not every such curve was filed as active; note: nearly all actives have a fitted effect of over 50% in size)
Method in brief: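 After a 5 h settling period, FXR-bla HEK 293T cells receive compound and chenodeoxycholic acid (50 uM final) and incubate 16 h at 37 C; CellTiter-Glo luminescence, read after 30 min at room temperature, reports cell viability.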

[15] = molecular target: Vitamin D3 receptor (Homo sapiens) (UniProt P11473); assay: qHTS assay to identify small molecule agonists of the vitamin D receptor (VDR) signaling pathway (AID 743222; calls by dose curve)
Method in brief: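 Beta-lactamase reporter readout (LiveBLAzer B/G FRET, 2 h RT) in VDR-bla cells after 16 h compound treatment at 37C, 5% CO2; cells pre-incubated 4 h before pin transfer of DMSO solutions.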

[16] = molecular target: Vitamin D3 receptor (Homo sapiens) (UniProt P11473); assay: qHTS assay to identify small molecule antagonists of the vitamin D receptor (VDR) signaling pathway (AID 743223; active = well fitted inhibition curve with a large enough effect in the signal ratio in the repeat runs, not every such curve was filed as active; the % refers to the signal ratio)
Method in brief: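 Reporter line VDR-bla; stimulus 1alpha,25-(OH)2 vitamin D3, 3 nM final; compound co-addition, 16 h 37C/5% CO2; LiveBLAzer B/G substrate 2 h RT; fluorescence intensity.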

[17] = molecular target: Peroxisome proliferator-activated receptor gamma (Homo sapiens) (UniProt P37231); assay: qHTS assay to identify small molecule agonists of the peroxisome proliferator-activated receptor gamma (PPARg) signaling pathway (AID 743094; active = well fitted activation curve with a large enough effect in the signal ratio in the repeat runs, not every such curve was filed as active; the % refers to the signal ratio)
Method in brief: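 HEK293H PPARg-bla cells, 5 h settle at 37C/5% CO2; compound (DMSO) 17 h, 37C; B/G FRET substrate 1 h RT; fluorescence intensity read-out. qHTS format.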

[18] = molecular target: Bile acid receptor (Homo sapiens) (UniProt Q96RI1); assay: qHTS assay to identify small molecule agonists of the farnesoid-X-receptor (FXR) signaling pathway (AID 743220; active = well fitted activation curve with a large enough effect in the signal ratio in the repeat runs, not every such curve was filed as active; the % refers to the signal ratio)
Method in brief: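 FXR-UAS-bla HEK 293T cells carrying a UAS-driven beta-lactamase reporter were plated for 5 h at 37C/5% CO2, then exposed to DMSO-dissolved Tox21 10K compounds for 16 h at 37C. A LiveBLAzer B/G FRET substrate was loaded for 2 h at room temperature before fluorescence reading.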

[19] = qHTS assay for small molecule agonists of the antioxidant response element (ARE) signaling pathway (AID 743202; active = well fitted activation curve with a large enough effect in the signal ratio in the repeat runs, not every such curve was filed as active; the % refers to the signal ratio; note: potency is the fitted concentration of half-maximal effect)
Method in brief: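 HepG2 ARE-bla reporter line, 2,000 cells/well; 5 h preincubation 37 C/5% CO2; compound (DMSO) 16 h 37 C; B/G FRET substrate 2 h RT; fluorescence intensity.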

[20] = molecular target: Bile acid receptor (Homo sapiens) (UniProt Q96RI1); assay: qHTS assay to identify small molecule antagonists of the farnesoid-X-receptor (FXR) signaling pathway (AID 743217; active = well fitted inhibition curve with a large enough effect in the signal ratio in the repeat runs, not every such curve was filed as active; the % refers to the signal ratio)
Method in brief: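 Read-out: beta-lactamase FRET fluorescence (LiveBLAzer B/G substrate, 2 h, room temperature) in GeneBLAzer FXR-UAS-bla HEK 293T cells. Compounds were co-dosed with 50 uM chenodeoxycholic acid (final) and incubated 16 h at 37 °C.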
% is set by controls: 0 for no effect and ±100 for the full control effect.

Chain of Vitamin D3 receptor (Homo sapiens) (P11473 whole entry, looked up): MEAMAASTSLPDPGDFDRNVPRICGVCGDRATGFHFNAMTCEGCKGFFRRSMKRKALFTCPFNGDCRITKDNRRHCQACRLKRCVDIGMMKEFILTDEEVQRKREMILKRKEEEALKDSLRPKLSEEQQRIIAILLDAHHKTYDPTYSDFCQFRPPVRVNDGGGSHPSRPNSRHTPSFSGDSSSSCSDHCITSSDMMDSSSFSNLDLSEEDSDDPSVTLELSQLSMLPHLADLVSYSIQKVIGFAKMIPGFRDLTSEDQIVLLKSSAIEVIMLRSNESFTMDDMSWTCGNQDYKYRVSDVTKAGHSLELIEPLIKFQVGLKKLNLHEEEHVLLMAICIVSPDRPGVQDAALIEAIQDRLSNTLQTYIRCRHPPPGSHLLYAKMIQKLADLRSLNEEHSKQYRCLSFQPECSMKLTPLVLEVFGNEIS
Chain of Aryl hydrocarbon receptor (Homo sapiens) (P35869 whole entry, looked up): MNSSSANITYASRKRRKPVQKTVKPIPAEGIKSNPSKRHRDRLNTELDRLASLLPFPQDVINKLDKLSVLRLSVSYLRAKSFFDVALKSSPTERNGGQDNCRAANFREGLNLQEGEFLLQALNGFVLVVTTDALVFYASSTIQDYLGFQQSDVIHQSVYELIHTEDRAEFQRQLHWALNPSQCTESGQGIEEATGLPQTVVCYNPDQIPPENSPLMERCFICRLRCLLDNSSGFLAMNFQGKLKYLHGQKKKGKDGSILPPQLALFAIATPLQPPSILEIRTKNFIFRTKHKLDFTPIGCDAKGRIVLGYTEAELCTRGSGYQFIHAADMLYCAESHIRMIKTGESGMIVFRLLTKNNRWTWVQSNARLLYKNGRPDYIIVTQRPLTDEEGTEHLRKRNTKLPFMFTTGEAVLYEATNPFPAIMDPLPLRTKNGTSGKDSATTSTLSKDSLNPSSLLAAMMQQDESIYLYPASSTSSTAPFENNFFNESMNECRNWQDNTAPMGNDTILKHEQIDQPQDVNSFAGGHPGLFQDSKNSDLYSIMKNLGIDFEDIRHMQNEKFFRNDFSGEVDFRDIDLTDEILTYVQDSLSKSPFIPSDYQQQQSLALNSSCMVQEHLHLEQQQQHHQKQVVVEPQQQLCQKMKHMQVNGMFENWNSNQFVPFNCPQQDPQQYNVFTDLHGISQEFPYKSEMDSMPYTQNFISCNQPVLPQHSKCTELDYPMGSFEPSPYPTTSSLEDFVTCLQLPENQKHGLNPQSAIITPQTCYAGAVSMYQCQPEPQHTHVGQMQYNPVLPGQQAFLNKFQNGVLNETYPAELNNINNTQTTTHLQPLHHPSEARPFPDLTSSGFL
Chain of Peroxisome proliferator-activated receptor delta (Homo sapiens) (Q03181 whole entry, looked up): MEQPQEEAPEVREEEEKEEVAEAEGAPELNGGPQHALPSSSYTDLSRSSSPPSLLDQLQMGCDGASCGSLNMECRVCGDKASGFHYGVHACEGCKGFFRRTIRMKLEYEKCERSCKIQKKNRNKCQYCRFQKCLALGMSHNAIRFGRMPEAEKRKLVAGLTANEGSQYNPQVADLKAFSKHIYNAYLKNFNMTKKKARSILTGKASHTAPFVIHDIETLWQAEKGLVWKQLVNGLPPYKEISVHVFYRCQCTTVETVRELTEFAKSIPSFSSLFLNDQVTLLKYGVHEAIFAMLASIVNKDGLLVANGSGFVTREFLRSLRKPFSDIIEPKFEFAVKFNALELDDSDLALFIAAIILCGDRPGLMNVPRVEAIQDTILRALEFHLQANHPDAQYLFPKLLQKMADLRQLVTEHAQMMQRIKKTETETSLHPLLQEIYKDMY
Chain of Bile acid receptor (Homo sapiens) (Q96RI1 whole entry, looked up): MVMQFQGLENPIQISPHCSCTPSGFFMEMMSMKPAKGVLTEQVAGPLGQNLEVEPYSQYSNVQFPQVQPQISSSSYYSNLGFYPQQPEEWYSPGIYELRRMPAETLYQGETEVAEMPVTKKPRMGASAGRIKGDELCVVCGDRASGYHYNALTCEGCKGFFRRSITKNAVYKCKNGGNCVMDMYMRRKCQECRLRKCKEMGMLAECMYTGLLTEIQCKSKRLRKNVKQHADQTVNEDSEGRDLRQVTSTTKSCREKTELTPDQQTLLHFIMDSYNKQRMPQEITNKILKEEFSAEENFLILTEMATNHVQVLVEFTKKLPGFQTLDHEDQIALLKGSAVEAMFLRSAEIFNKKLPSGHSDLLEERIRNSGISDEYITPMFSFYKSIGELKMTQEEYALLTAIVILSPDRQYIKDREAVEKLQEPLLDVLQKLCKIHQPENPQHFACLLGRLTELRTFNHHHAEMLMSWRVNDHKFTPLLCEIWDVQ
Chain of Peroxisome proliferator-activated receptor gamma (Homo sapiens) (P37231 whole entry, looked up): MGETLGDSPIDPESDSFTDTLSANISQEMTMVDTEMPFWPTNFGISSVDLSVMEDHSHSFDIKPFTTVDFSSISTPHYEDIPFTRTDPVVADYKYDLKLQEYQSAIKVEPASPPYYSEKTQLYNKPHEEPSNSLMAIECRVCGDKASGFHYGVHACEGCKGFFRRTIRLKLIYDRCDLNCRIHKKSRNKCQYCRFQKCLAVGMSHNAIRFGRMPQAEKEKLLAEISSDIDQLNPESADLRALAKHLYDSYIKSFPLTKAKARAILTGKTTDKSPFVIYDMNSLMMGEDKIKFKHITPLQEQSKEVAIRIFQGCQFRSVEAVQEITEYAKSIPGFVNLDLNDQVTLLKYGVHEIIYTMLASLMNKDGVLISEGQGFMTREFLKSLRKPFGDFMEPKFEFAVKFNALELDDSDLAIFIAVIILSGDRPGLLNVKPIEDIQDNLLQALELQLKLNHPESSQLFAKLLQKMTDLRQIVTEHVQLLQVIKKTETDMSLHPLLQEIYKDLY

[O-][Cl+]O
inactive: Potency [1] | Potency [2] | Potency [3] | Potency [4] | Potency [5] | Potency [6] | Potency [7] | outcome [8] | Potency [9] | outcome [10] | Potency [11] | Potency [12] | Potency [13] | Potency [14] | outcome [15] | outcome [16]

NCC(CC(=O)O)c1ccc(Cl)cc1 (stereo not given)
inactive: Potency [1] | Potency [2] | Potency [3] | Potency [17] | activity change, negative = cytotoxicity [5] -16.4% [at 0.55 µM] | viability change, negative = cytotoxic [6] 4.15% [at 0.756 µM] | activity change, negative = cytotoxicity [7] 1.94% [at 0.55 µM] | activation [8] -1.61% [at 0.55 µM] | activity change, negative = cytotoxicity [9] -0.324% [at 0.55 µM] | activation [10] 1.99% [at 0.55 µM] | viability change, negative = cytotoxic [11] -11.6% [at 0.575 µM] | ratio activity, negative = inhibition [12] -0.236% [at 0.575 µM] | viability change, negative = cytotoxic [13] 0.276% [at 0.55 µM]

COC(=O)C(Cl)C(=O)OC
inactive: Potency [1] | Potency [2] | Potency [3] | Potency [17] | Potency [6] | outcome [8] | Potency [9] | outcome [10] | Potency [11] | Potency [12] | outcome [18] | Potency [14]

CCOC(=O)COc1cc(-c2nn(C)c(OC(F)F)c2Cl)c(F)cc1Cl
active: Potency [2] 19.3 µM
inactive: Potency [1] | Potency [3] | Potency [17] | Potency [4] | Potency [6] | Potency [7] | Potency [9] | outcome [10] | Potency [11] | Potency [12] | outcome [15] | outcome [16]

O=C1NCN(c2ccccc2)C12CCN(CCCOc1ccc(F)cc1)CC2
inactive: Potency [1] | Potency [2] | Potency [17] | Potency [7] | outcome [10] | Potency [12] | Potency [14] | outcome [15]
active: Potency [3] 5.31 µM | Potency [19] 2.37 µM

COCC(C)N(C(=O)CCl)c1c(C)csc1C (stereo not given)
active: Potency [19] 4.33 µM
inactive: Potency [1] | Potency [2] | Potency [3] | Potency [17] | Potency [5] | Potency [7] | outcome [8] | Potency [9] | Potency [20] | Potency [13] | Potency [14]

Cc1cc(=O)[nH]o1
inactive: Potency [1] | Potency [2] | Potency [3] | Potency [17] | Potency [5] | Potency [6] | Potency [7] | outcome [8] | Potency [9] | outcome [10] | Potency [12] | Potency [14]

O=C(O)COc1ccc(Cl)cc1
inactive: Potency [1] | Potency [2] | Potency [3] | Potency [17] | Potency [5] | Potency [6] | Potency [7] | outcome [8] | Potency [9] | outcome [10] | Potency [11] | Potency [12] | Potency [13] | Potency [14] | outcome [15]

CN1C(=O)NC(=O)C(C)(C2=CCCCC2)C1=O (stereo not given)
inactive: Potency [1] | Potency [2] | Potency [3] | Potency [17] | Potency [5] | Potency [19] | Potency [6] | Potency [7] | outcome [8] | Potency [9] | outcome [10] | Potency [11] | Potency [12] | Potency [13] | Potency [14]

O=Cc1ccc2c(c1)OCO2
inactive: Potency [1] | Potency [2] | Potency [3] | Potency [17] | Potency [19] | Potency [6] | Potency [7] | Potency [9] | outcome [10] | Potency [11] | Potency [12] | Potency [20] | Potency [13] | outcome [18] | Potency [14] | outcome [15] | outcome [16]
